Screening data: PubChem, National Center for Advancing Translational Sciences (NCATS)
In the library only some 4.7% were active in any assay of this set; here they are far more common.
D1 ag: activates the human D1 dopamine receptor | P21728 | HEK293 T-REx D1 cells, calcium flux, agonist mode | activation, % at 2 µM | 1% of 360,000 active | AID 504660; also: 0% is about no effect
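Agonism was scored from calcium flux recorded over 180 s (1 read/s) after pintool compound addition, following a 10-cycle baseline. Cells were inducible force-coupled HEK293 TREx D1, plated overnight at 30 C and loaded with no-wash calcium dye.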
D1 PAM: enhances dopamine response at the human D1 receptor | HEK293 TREx D1 cells, calcium flux, dopamine EC20 potentiation | potentiation, % at 10 µM | 0.036% of 360,000 active; in the data active = potentiation above about 30%; also: 0% is about no effect
D1 antag: human D1 dopamine receptor antagonism | P21728 | HEK293 TREx D1 cells, calcium flux, dopamine EC80; active compounds read low | activity change, negative = inhibition, % at 10 µM | 3.2% of 360,000 active | AID 504652; in the data active = activity change below about -30%; also: % is scaled to controls: 0 for no effect and ±100 for the full control effect
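Calcium flux readout: force-coupled, inducible Hek293 Trex D1 line, cells induced overnight at 30 C with tetracycline, dye-loaded 30–90 min at RT. Antagonism scored against EC80 dopamine challenge given 180 s after compound.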
TRHR agonist: TRH receptor (human) agonism; 0.18% of 360,000 active; activation, % at 2 µM; TRHR cells, calcium flux fluo-8, FDSS agonist mode; also: 0% is about no effect
Target sequence (P34981 whole entry, looked up): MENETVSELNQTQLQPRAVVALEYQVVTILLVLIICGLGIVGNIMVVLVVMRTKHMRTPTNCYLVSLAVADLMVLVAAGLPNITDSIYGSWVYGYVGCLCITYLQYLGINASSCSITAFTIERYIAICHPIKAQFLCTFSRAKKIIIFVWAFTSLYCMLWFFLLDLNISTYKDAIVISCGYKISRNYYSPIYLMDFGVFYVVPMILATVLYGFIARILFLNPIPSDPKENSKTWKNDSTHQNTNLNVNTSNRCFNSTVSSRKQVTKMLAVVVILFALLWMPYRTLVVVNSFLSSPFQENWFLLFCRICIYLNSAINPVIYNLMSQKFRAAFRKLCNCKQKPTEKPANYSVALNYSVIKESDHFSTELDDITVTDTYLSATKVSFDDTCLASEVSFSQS
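Agonist-mode FDSS calcium read (Ex 480/Em 530, 1 s cycles) in 1536-well TRHR cells with fluo-8 dye, after 10-cycle baseline and 23 nL compound addition; TRH at EC20 (10 nM final) added afterwards for the enhancer phase.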
TRHR PAM: TRH receptor (human) allosteric enhancement | enhancement, % at 2 µM | 0.66% of 360,000 active | AID 493056 | TRHR cells, fluo-8 calcium fluorescence, EC20 TRH enhancement; in the data active = enhancement above about 30%; also: 0% is about no effect
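Enhancer read-out: after compound pinning and an initial kinetic agonist-mode read, an EC20 of TRH (10 nM final) was injected and fluo-8 calcium signal (Ex 480/Em 530) followed at 1 s/cycle for 100 cycles in TRHR-expressing cells.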
Active calls of the source: *; / = not tested or not shown; ! = not confirmed by another sample. Rule as the data show it, unless noted: active = activation above about 30%; inactive = the rest.

SMILES	D1 ag	D1 PAM	D1 antag	TRHR agonist	TRHR PAM
COc1cccc(C(=O)Nc2cccc(-c3cn4c(C)csc4n3)c2)c1OC	-1	-2	3	-1	1
O=C(NCCCN1CCN(c2ccccc2F)CC1)C1COc2ccccc2C1 (stereo not given)	6	-4	-34*	0	-1
CC1CCCCN1C(=O)c1ccc(OC2CCN(S(=O)(=O)N(C)C)CC2)cc1 (stereo not given)	11	0	-24	1	-3
C/C=C/C(=O)OCC(=O)Nc1ccc(SC(F)F)cc1	6	-7	-33*	-1	-8
CCC1(c2ccc(F)cc2)NC(=O)N(CC(=O)NC2CC2)C1=O (stereo not given)	1	-5	13	0	20
COc1ccc(N2CCN(C(CNC(=O)C(=O)NCCCN(C)C)c3cccnc3)CC2)cc1 (stereo not given)	1	-2	-35*	0	-2
CCOC(=O)c1c(S(=O)(=O)N2CCC(C(=O)N3CCN(c4cccc(C)c4C)CC3)CC2)c(C)n(C)c1C	3	-1	2	-1	-7
O=C(CNCCc1ccccc1)Nc1ccc(C(=O)N2CCCCC2)cc1	9	-9	21	1	0
CCOC(=O)c1sc(=S)n(-c2ccccc2)c1N	4	-2	23	0	8
COc1cccc(NC(CNS(=O)(=O)c2ccc(Cl)cc2)c2ccccc2)c1 (stereo not given)	9	-3	-34*	-1	7
CC(=O)OCc1cnc(C)c2oc(=O)c(C(=O)Nc3cc(F)ccc3C)cc12	0	4	6	1	6
COC(=O)CN(c1cc(C(F)(F)F)ccc1Cl)S(C)(=O)=O	4	-6	-39*	0	-4
COc1ccc(C2(CNC(C)=O)CCOCC2)cc1OC	2	/	-35*	0	2
COc1ccc(Nc2oc(COc3ccc(OC)cc3)nc2C#N)cc1	1	-13	-34*	0	-4
O=C(COc1ccc(Cl)cc1)Nc1ccccc1C(=O)NCc1cccnc1	88*	3	17	-1	-4
Cn1c(SCc2ccc(F)cc2)nc2ccc(C(=O)NCc3ccc(Cl)cc3)cc21	11	-5	-6	0	1
O=C(Nc1ccccn1)C1CCN(S(=O)(=O)c2ccc3c(c2)OCCCO3)CC1	11	-9	-3	0	3
CCC(=O)/C=C1/Sc2ccccc2N1CC	1	-7	-3	0	5
Cc1ccnc(NC(=O)c2c(C)oc3ncn(CC(C)C)c(=O)c23)c1	0	-4	0	0	-9
Cc1ccc(S(=O)(=O)C(CNS(=O)(=O)c2ccc(F)c(C)c2)c2cccs2)cc1 (stereo not given)	2	-1	/	0	1
CCN(CC)S(=O)(=O)c1cc(C)c(C)cc1OCC(=O)NC1CCCC1	0	-16	-34*	-1	2
Cc1ccc(S(=O)(=O)N2CCCN(S(=O)(=O)c3ccc(C)cc3)CC2)cc1	12	-6	-34*	0	-1
CC(C)CC(NC(=O)C1CCC(C)CC1)C(=O)Nc1cccnc1 (stereo not given)	0	-3	-35*	0	-7
O=C(CCCN1C(=O)NC2(CCCC2)C1=O)Nc1ccc(F)cc1	0	-7	-38*	0	-3
CCCOc1ccc(-c2cccc(NS(=O)(=O)c3ccc(CC)cc3)c2)nn1	0	0	-3	0	0
SMILES	D1 ag	D1 PAM	D1 antag	TRHR agonist	TRHR PAM
O=c1c2cc(Br)ccc2nc(-c2ccccc2)n1O	0	1	11	-1	-5
C#CCOCCOCCOCCNc1nc(N2CCN(C(=O)CCCCCCCCCCNC(=O)[C@@H](CCC(=O)O)n3cc(CCCCCN)nn3)CC2)nc(N2CCN(C(=O)CCCCCCCCCCNC(=O)[C@@H](CCC(=O)O)n3cc(CCCCCN)nn3)CC2)n1	10	-6	-32*	0	-10
Cn1cc(CN2CCN(CCO)CC2)c(-c2ccc(Oc3ccccc3)cc2)n1	5	3	-3	1	6
CC1CN(C(=O)CCC(=O)N2CCN(c3cccc(C(F)(F)F)c3)CC2)c2ccccc2O1 (stereo not given)	1	-1	2	0	1
Cc1cc(C)nc(/N=C(/NC(=O)c2ccccc2)Nc2ccccc2)n1	-2	-10	-5	-1	0
O=C(CSc1ncc(-c2ccc(F)cc2)n1Cc1ccco1)Nc1nccs1	20	-4	6	3	-6
Cc1ccc(-n2nc(CO)c(C(=O)NCCC(C)C)n2)cc1C	2	2	-47*	-1	0
CCCS(=O)(=O)c1c(S(=O)(=O)CCC)c2cnccn2c1C(=O)c1ccc(Cl)cc1	-1	-2	-4	0	33*
Cc1ccc(Sc2ncccc2[N+](=O)[O-])cc1	6	-3	-17	0	7
Cc1occc1C(=O)N/N=C/C=C/c1ccccc1	-1	9	-11	0	-2
CCN(CC)c1ccc(N)cc1S(=O)(=O)Nc1ccccc1OC	1	-17	-32*	-3	5
Cn1c(=O)c2c(ncn2CC(O)CNc2ccc(Br)cc2)n(C)c1=O (stereo not given)	5	-3	-32*	0	-3
Cc1ccc(C2=[N+]([O-])C3(CCCCC/C3=N\O)N(O)C2(C)C)o1 (stereo not given)	4	5	7	1	1
CC1=C(C(=O)OC2CCCCCC2)C(c2ccc(C)o2)C2=C(CCCC2=O)N1 (stereo not given)	-2	-9	-33*	0	-5
COC(=O)c1cn(-c2ccccc2)nc1-c1ccc(OC)c(OC)c1	2	-5	7	-1	2
COc1ccc2c(c1)C1(C)CC(C)(C)N2C(=O)N1c1ccccc1 (stereo not given)	56*	8	-4	0	19
Clc1ccccc1OCc1nc(-c2ccc(Br)o2)no1	11	/	-41*	0	-8
COc1ccc(C)cc1-n1nnnc1SCC1CCCCO1 (stereo not given)	18	-5	-36*	0	8
COc1ccc(OC)c(NC(=O)C(OC(=O)CNC(=O)c2ccccc2)c2ccccc2)c1 (stereo not given)	2	0	1	-1	4
COc1ccccc1OC(C)C(=O)N1CCC(Cc2ccccc2)CC1 (stereo not given)	3	-7	-10	-1	3
COc1ccc(Cl)cc1NC(=O)CCN1C(=O)C2C3CCC(C3)C2C1=O (stereo not given)	2	-5	2	-1	-4
CCN(CCNC(=O)C1CCN(S(=O)(=O)c2cccc3cccnc23)CC1)c1ccccc1	3	-3	-6	-2	37*
